# Reference: PubChem BioAssay (NCI)
# “And” between values parts separate entries of the source, which are not always exact repeats. Equal entries are not always repeated. Compounds without any hit were thinned out: in the full panel of roughly 79,000, 15% have a hit. Values without a mark were called inactive. The source made the active and inactive calls. No stated cut-off is given here; in the data, active means growth inhibition above about 70%; inactive means the rest.
# Legend:
# [1] = NCI Yeast Anticancer Drug Screen. Data for the rad50 strain (AID 155);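 further: 0% = growth of vehicle-only cultures of the same strain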; conditions: S. cerevisiae rad50 strain growth inhibition, active compounds read high
# Procedure, shortened: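 Compounds were tested on a yeast strain with an engineered DNA damage repair alteration; the reported value is growth inhibition normalised to vehicle treatment.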
# [2] = NCI Yeast Anticancer Drug Screen. Data for the mec2-1 strain (AID 157); conditions: S. cerevisiae mec2-1 strain, active compounds read high
# Procedure, shortened: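 Mutant yeast (mec2-1) grown with compound; growth inhibition relative to vehicle control reported.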
# [3] = NCI Yeast Anticancer Drug Screen. Data for the sgs1 mgt1 strain (AID 161);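 further: 0% = growth of cultures given vehicle only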; conditions: S. cerevisiae sgs1 mgt1 strain, active compounds read high
# Procedure, shortened: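 This yeast growth screen uses a strain with defined DNA-repair lesions; compound-treated growth is compared with vehicle-treated growth.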
# [4] = NCI Yeast Anticancer Drug Screen. Data for the cln2 rad14 strain (AID 165);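 further: 0% = growth equal to vehicle treated cultures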; conditions: S. cerevisiae cln2 rad14 strain, active compounds read high
# Procedure, shortened: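 Readout is yeast growth inhibition versus vehicle-treated controls, using a strain with cln2 and rad14 alterations exposed to compound.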
# [5] = NCI Yeast Anticancer Drug Screen. Data for the bub3 strain (AID 167); conditions: S. cerevisiae bub3 mutant strain, active compounds read high
# Procedure, shortened: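 Growth of a checkpoint-deficient yeast mutant is measured after compound exposure. Values represent inhibition relative to vehicle.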
# [6] = NCI Yeast Anticancer Drug Screen. Data for the mlh1 rad18 strain (AID 175); conditions: S. cerevisiae mlh1 rad18 strain growth inhibition, active compounds read high
# Procedure, shortened: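 Genetically defined yeast (DNA repair-deficient) exposed to compounds; growth inhibition determined relative to vehicle.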
# [7] = at 5.0 µM (retest, dose inferred, filed as 0.5)
# [8] = at 50.0 µM (retest, dose inferred, filed as 5.0)
SMILES,"growth inhibition [1, 7]","growth inhibition [1, 8]",growth inhibition ([1]; at 50.0 µM),"growth inhibition [2, 7]","growth inhibition [2, 8]",growth inhibition ([2]; at 50.0 µM),"growth inhibition [3, 7]","growth inhibition [3, 8]",growth inhibition ([3]; at 50.0 µM),"growth inhibition [4, 7]","growth inhibition [4, 8]",growth inhibition ([4]; at 50.0 µM),"growth inhibition [5, 7]","growth inhibition [5, 8]",growth inhibition ([5]; at 50.0 µM),"growth inhibition [6, 7]","growth inhibition [6, 8]",growth inhibition ([6]; at 50.0 µM)
COc1c(O)c2c(c3cc(C(=O)N4CCc5c4c(O)c(OC)c4[nH]c(C(=O)N6CC7CC78C6=CC(=O)c6[nH]cc(C)c68)cc54)[nH]c13)CCN2C(N)=O (centres undefined),97% (active),97% (active),89.8% (active),98% (active),98% (active),93% (active),96% (active),96% (active),90.5% (active),95% (active),95% (active),89% (active),94% (active),96% (active),91% (active),98% (active),97% (active),89.5% (active)
C/C(=N\O)C(CN(C)C)C(c1ccccc1)c1c(O)c2ccccc2oc1=O (centres undefined),25%,25%,76.5% (active),12%,12%,63.4%,15%,15%,82.2% (active),4%,4%,75.8% (active),12%,12%,74.7% (active),14%,14%,75.2% (active)
CCc1cc2c(cc1-c1csc(C/C(N)=N/O)n1)C(C)(C)CCC2(C)C,55%,88% (active),89.5% (active),38%,92% (active),90.7% (active),52%,93% (active),91.4% (active),39%,96% (active),89.7% (active),48%,93% (active),91% (active),60%,94% (active),90.3% (active)
NCCBr,0%,-26%,-8.5% and -19.5%,-1%,1%,-7.65% and -21.2%,-3%,-4%,6.55% and -5.6%,3%,-3%,-23.7% and -8.9%,-25%,-6%,-0.55% and 1.2%,4%,-2%,2.25% and -0.05%
O=[N+]([O-])c1ccc(C=Cc2ccc(C(F)(F)F)cc2)cc1.[C-]#[O+].[C-]#[O+].[C-]#[O+].[Cr],2%,67%,29%,0%,51%,55.8%,17%,60%,72.5% (active),-22%,60%,26.6%,0%,75% (active),73.2% (active),12%,72% (active),73.9% (active)
CCC[CH2][Sn]([CH2]CCC)([CH2]CCC)[O]C(=O)C[N+](C)(C)c1cc[c]([Hg][c]2ccc(N(C)C)cc2)cc1,99% (active),99% (active),98.6% (active) and 97.8% (active),100% (active),100% (active) and 99% (active),99.5% (active),100% (active),98% (active) and 99% (active),99.1% (active) and 99.2% (active),99% (active),99% (active),98.4% (active) and 98.9% (active),99% (active),99% (active),98.8% (active) and 99.1% (active),99% (active),99% (active),99% (active) and 99.2% (active)
O=[N+]([O-])c1cc([N+](=O)[O-])c2cccnc2c1O,-4%,3%,98.6% (active),-10%,-10%,98.3% (active),-3%,11%,97.5% (active),2%,-2%,94.3% (active),-7%,-11%,98% (active),-4%,-7%,96.8% (active)
ClCc1nc2ccccc2[nH]1,10%,88% (active),88.7% (active),4%,45%,20.5%,18%,83% (active),83.5% (active),-1%,77% (active),60%,-9%,1%,-31.9%,14%,82% (active),74.7% (active)
C[n+]1c(/C=C/c2ccc(O)c(O)c2)[se]c2ccccc21,12%,72% (active),77.7% (active),3%,80% (active),70.6% (active),48%,81% (active),82.7% (active),19%,53%,66.9%,-3%,61%,56.1%,18%,80% (active),77% (active)
COc1ccc(/C=C/[N+](=O)[O-])c(OC)c1OC,43%,50%,84.5% (active),52%,55%,92.5% (active),48%,100% (active),93.2% (active),50%,99% (active),54%,69%,99% (active),91.8% (active),39%,48%,87.8% (active)
CS(=O)(=O)[O-].CS(=O)(=O)[O-].NC1CCCCC1N.[Pt+4] (centres undefined),99% (active),99% (active),90.7% (active),100% (active),99% (active),91.2% (active),100% (active),99% (active),92% (active),100% (active),99% (active),90.9% (active),99% (active),99% (active),91.2% (active),99% (active),98% (active),88.3% (active)
c1ccc(CCNCc2ccccc2)cc1,-2%,3%,-2.35% and 6.05%,-2%,2%,6.45% and 3.8%,-4%,0%,-7.05% and -3.9%,0%,4%,54% and -3.45%,5%,4%,-7.5% and 16.1%,3%,6%,0.4% and 3.2%
CCC[CH2][Sn]1([CH2]CCC)[O]N=Cc2ccccc2[O]1,46%,94% (active),86.8% (active),50%,97% (active),90.5% (active),79% (active),98% (active),88.2% (active),62%,97% (active),87.1% (active),85% (active),98% (active),90.1% (active),73% (active),97% (active),88.3% (active)
O=[N+]([O-])/C=C/c1cc2c(cc1Br)OCO2,78% (active),89% (active),98.5% (active),53%,89% (active),99.2% (active),73% (active),87% (active),97.9% (active),26%,62%,94.2% (active),48%,89% (active),82.5% (active),68%,88% (active),98.5% (active)
CCC(C)(C)c1ccc(O)cc1,-1%,16%,-19.3% and 59.8%,-3%,0%,-17.4% and 40.9%,-10%,5%,-10.9% and 63%,1%,-4%,-15.2% and -13.6%,2%,7%,-28.6% and 38.3%,-2%,11%,-17.7% and 64.5%
O=C1N[C@@H]2C(=C[C@H](O)[C@@H](O)[C@H]2O)c2cc3c(c(O)c21)OCO3,41%,82% (active),3.8%,41%,82% (active),-19%,53%,84% (active),18.1%,60%,83% (active),0.2%,53%,78% (active),-3.1%,41%,84% (active),6.3%
COc1cc(C[C@H]2c3cc(OC)c(OC)c(O)c3CCN2C)c(Oc2cc3c(cc2OC)-c2c(OC)c(OC)c(OC)c4c2C(C3)N(C)CC4)cc1OC (some centres undefined) (tested in a mixture with another compound),-2%,40%,64.7%,-1%,52%,33.5%,-6%,36%,47.8%,-7%,44%,44.8%,3%,39%,61.5%,-5%,96% (active),80% (active)
O=C(N/N=C/c1cc(Cl)cc(Cl)c1[O-])c1ccccc1O.O=C(N/N=C/c1cc(Cl)cc(Cl)c1[O-])c1ccccc1O.[Mn+2],57%,90% (active),66.8%,88% (active),87% (active),91.3% (active),68%,88% (active),47.1%,77% (active),72% (active),85% (active),89% (active),80% (active),90.8% (active),56%,87% (active),68.2%
